This is an account of results in PubChem BioAssay (NCI).

The panel holds about 83,000 compounds, 20% with a hit somewhere; the sample as a whole holds those more often.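 Treatment: one concentration, 48 hours, 96-well format. Scoring: percent growth, with anything below 10 considered active.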 Unmarked numbers belong to inactive results. Calls of active or inactive are those of the source.

Holding throughout (assay): NCI-60 one-dose screen, 48 h (100 = growth as untreated, 0 = no growth, -100 = all killed)
What all share (settings): 10 µM unless noted

Assay [1] concerns RPMI-8226 leukemia.
Assay [2] has as its system OVCAR-8 ovarian.
Assay [3] has as its system OVCAR-5 ovarian.
For assay [4], the system named is OVCAR-4 ovarian.
Assay [5] has as its system SK-OV-3 ovarian.
In assay [6] the test system is IGROV1 ovarian.
For assay [7], the system named is OVCAR-3 ovarian.
Assay [8] deals with HS 578T breast.
The test system of assay [9] is NCI/ADR-RES ovarian.
Assay [10] concerns T-47D breast.
The subject of assay [11] is MDA-MB-435 melanoma.
For assay [12], the system named is SW-620 colon.
Assay [13] concerns MCF7 breast.
Assay [14] has as its system HCT-116 colon.
The subject of assay [15] is HCC-2998 colon.
In assay [16] the test system is KM12 colon.
In assay [17] the test system is BT-549 breast.

In the case of `Cc1ccccc1-c1cc(Cc2ccccc2O)c(=O)[nH]n1`, the growth was 78.6% in [1]; 91.8% in assay [2]; 118% in assay [3]; 106% in [4]; 253% in [5]; 86.6% in assay [6]. Further, the growth in [7] is 100%; in assay [8] it was 104%; in [9], 111%; in assay [10], 200%; in assay [11] it was 109%; in assay [12], 116%. The growth in assay [13] was 103%; in [14], 93.5%; in assay [15] it was 124%; in assay [16] it was 98.1%.

Consider `CCC(C)(C)C(=O)O[C@H]1C[C@@H](C)C=C2C=C[C@H](C)[C@H](CC[C@@H]3C[C@@H](O)CC(=O)O3)[C@H]21`, for which the growth in assay [1] was 62.7%; in assay [2] it was 48%; in [3] it was 87.1%; in [4], 86.6%; in assay [5], 70%; in assay [6], 28.8%. In addition, the growth was 85.7% in [7]; 42.4% in [8]; 25.5% in assay [9]; 92.1% in [10]; 68.8% in assay [11]; 61.2% in assay [12]. The growth in assay [14] was 20.4%; in assay [15], 71.9%; in [16] it was 90.7%.

Regarding `O=C(/C(=C/c1cccc([N+](=O)[O-])c1)c1ccccc1)c1ccccc1`, the growth in [1] is -7.27% (active); in assay [2], 13%; in assay [3], 74.5%; in assay [4], 42.9%; in assay [5], 105%; in assay [6], 60.4%. Further, the growth in assay [7] is 23.4%; in assay [8], 44.9%; in assay [10] it was 69.8%; in [17], 33.1%; in assay [11] it was 7.47% (active); in assay [12], 10.9%. The growth in assay [13] was 26.7%; in assay [14] it was 8.24% (active); in [16] it was 18.3%.

`O=C(c1nn(-c2ccc(Cl)cc2)cc1O)n1nc(C(F)(F)F)cc1-c1ccccc1`: the growth in assay [1] is -10.4% (active); in assay [2], 22.9%; in assay [3], 58.7%; in [4] it was 29.2%; in [5], 23.2%; in [6], 34.9%. The growth was -1.65% (active) in assay [7]; 15.8% in assay [8]; 19.4% in [9]; 44.9% in [10]; 48.1% in [11]; 39.6% in [12]. Moreover, the growth in assay [13] was 44%; in assay [14] it was 8.39% (active); in assay [15] it was 43.2%; in assay [16], 50.8%.

As for `COc1ccc2[nH]c(-c3ccccc3)cc2c1`, the growth in [1] is 48.5%; in assay [2], 103%; in [3], 109%; in assay [4], 81.3%; in assay [5], 110%; in assay [6], 100%. The growth in [7] was 101%; in assay [8], 105%; in [9], 113%; in [10], 72%; in assay [11], 100%; in assay [12] it was 102%. The growth in assay [13] was 95%; in assay [14] it was 100%; in assay [15], 118%; in [16] it was 99.3%.

Consider `O=C1CC(C(F)(F)F)=NN1C(=O)c1nn(-c2ccc(Cl)cc2)cc1O`, for which the growth in assay [1] is 71.6%; in assay [2] it was 71.9%; in assay [3], 87.6%; in assay [4] it was 79%; in [5] it was 75.4%; in assay [6], 88.7%. Also, the growth in [7] is 65.7%; in assay [8] it was 106%; in assay [9], 72.4%; in [10], 84.8%; in [11], 95.3%; in [12] it was 97.1%. The growth was 102% in assay [13], 74.1% in assay [14], 89.7% in [15] and 79.9% in assay [16].

`O=C(/C(=C/c1ccc([N+](=O)[O-])cc1)c1ccccc1)c1ccccc1`: the growth in assay [1] is -10.5% (active); in [2], 8.51% (active); in assay [3], 76.3%; in assay [4], 57.8%; in assay [5], 92.7%; in assay [6], 74.1%. Also, the growth was 16.4% in assay [7]; 57.9% in assay [8]; 72% in assay [10]; 15.5% in assay [17]; 10.9% in [11]; 11.7% in assay [12]. Besides, the figures for the growth in [13], in [14] and in assay [16] were 26.4%, 6.38% (active) and 19.6%, respectively.

Turning to `COc1cc(/C=C2\CCC/C(=C\c3ccc(OCC4CO4)c(OC)c3)C2=O)ccc1OCC1CO1` (centres undefined), the growth in assay [1] is -2.29% (active); in assay [2], 0.499% (active); in [3] it was 86%; in [4], 47.1%; in [5] it was 20.1%; in [6], -12.6% (active). For the same compound, the growth in assay [7] is -22.8% (active); in assay [8] it was 23.4%; in [9], 56.8%; in assay [10], 46.3%; in assay [11], -32.3% (active); in assay [12] it was -23% (active). The figures for the growth in [13], in [14] and in assay [16] were -6.99% (active), -54.7% (active) and -0.568% (active), respectively.
